Measured values reported in ChEMBL document CHEMBL4808148, “HDAC6 screening dataset using tau-based substrate in an enzymatic assay yields selective inhibitors and activators” (2021).
Hit rate of the full screen: of about 5,600 compounds, about 390 (7%) showed an effect of 50% or more. What follows is part of a selection rich in strong results, with near analogues and random picks from the rest.

target: T1, Protein deacetylase HDAC6 (Homo sapiens) (UniProt Q9UBN7); conditions: at 10 µM
T1 sequence (whole entry): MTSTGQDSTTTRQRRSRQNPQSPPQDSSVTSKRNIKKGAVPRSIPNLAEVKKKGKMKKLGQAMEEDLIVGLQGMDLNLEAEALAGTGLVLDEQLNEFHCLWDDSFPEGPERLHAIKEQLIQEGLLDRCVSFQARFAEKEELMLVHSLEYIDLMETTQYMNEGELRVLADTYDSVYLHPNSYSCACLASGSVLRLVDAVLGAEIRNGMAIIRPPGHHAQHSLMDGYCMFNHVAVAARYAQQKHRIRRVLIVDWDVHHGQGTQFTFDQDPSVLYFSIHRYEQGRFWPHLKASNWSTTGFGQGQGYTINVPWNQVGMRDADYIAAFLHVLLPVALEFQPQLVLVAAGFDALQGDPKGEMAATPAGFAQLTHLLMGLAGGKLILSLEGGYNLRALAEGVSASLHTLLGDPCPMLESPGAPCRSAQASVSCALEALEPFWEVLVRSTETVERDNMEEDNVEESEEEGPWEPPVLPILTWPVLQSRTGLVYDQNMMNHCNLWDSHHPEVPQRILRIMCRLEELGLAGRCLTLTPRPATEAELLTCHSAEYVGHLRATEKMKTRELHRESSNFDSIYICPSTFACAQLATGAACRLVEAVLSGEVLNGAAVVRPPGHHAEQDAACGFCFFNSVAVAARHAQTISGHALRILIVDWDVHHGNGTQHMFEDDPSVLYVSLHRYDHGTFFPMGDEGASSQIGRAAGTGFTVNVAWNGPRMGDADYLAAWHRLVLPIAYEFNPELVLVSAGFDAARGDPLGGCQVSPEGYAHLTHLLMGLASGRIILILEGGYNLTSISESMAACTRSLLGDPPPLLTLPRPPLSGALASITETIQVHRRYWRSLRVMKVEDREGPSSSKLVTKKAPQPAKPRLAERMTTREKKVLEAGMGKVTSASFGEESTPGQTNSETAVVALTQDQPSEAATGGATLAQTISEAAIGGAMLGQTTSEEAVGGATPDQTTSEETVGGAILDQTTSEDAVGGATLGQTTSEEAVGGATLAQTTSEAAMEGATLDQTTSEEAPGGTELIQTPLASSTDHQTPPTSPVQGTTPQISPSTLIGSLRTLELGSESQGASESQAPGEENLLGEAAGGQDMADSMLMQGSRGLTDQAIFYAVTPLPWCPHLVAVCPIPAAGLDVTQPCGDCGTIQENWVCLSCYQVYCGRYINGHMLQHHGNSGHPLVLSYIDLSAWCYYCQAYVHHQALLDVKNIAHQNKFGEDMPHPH

SMILES	inhibition
CCC(CC)(CC(=O)Nc1cccc(/C=C/c2nc(C3CCC3)cs2)c1)C(=O)O	87.3%
COc1ccccc1OCC(O)CO (centres undefined)	-8.39%
N=C(N)SCCc1ccc(OCc2ccc([N+](=O)[O-])cc2)cc1	9.62%
COc1cc2nc(C3CC3)nc(N3CCN(c4ccccc4OC)CC3)c2cc1OC	89.3%
CCOc1ccc(NC(C)=O)cc1	-4.35%
CCOc1cc(C(=O)Nc2ccc(Cl)c(-c3nc4ccccc4[nH]3)c2)cc(OCC)c1OCC	11.9%
COc1ncc2cc(C(=O)Nc3cc(C(=O)NCc4cccc(Cl)c4)ccc3Cl)c(=O)[nH]c2n1	4.52%
O=C(O)c1ccc(/C=C2/SC(=S)N(c3cccc(C(F)(F)F)c3)C2=O)cc1	4.63%
COc1cccc(/C=N/C=N/c2cccc(OC)c2)c1	99.8%
COC(=O)N1CCN(Cc2cccc(NC(=O)Nc3ccc(C)nc3)c2F)CC1	57.5%
CN[C@@H]1CCc2[nH]c3ccc(C(N)=O)cc3c2C1	9.03%
N#Cc1ccncn1	5.74%
CC[C@@H]1CN2C(=O)N(C)c3nc(-c4ccccc4)[nH]c3C2=N1	-3.85%
Nc1nc(Nc2ccccc2)nc2c1ncn2[C@@H]1O[C@H](CO)[C@@H](O)[C@H]1O	-2.75%
O=C1/C(=C/c2ccccc2)C(NC2CCCCC2)c2ccccc21 (centres undefined)	8.83%
CC1CCN(C(c2ccc(F)cc2)c2ccc(C(C)C(=O)O)cc2-c2ccc(C(F)(F)F)cc2)CC1 (centres undefined)	27.9%
O=C1CC2(CCCC2)CC(=O)N1CCCCNCC1COc2ccccc2O1 (centres undefined)	18.1%
O=C1Cc2c([nH]c3ccc(Br)cc23)-c2ncccc2N1	84.9%
O=C(O)CCCN1C(=O)c2cccc3cccc(c23)C1=O	-3.55%
CN1C(=O)/C(=C2/C(=O)Nc3ccccc32)c2ccccc21	32.9%
Cc1cccc(CCN2CCC(C(=O)c3ccc(NS(C)(=O)=O)cc3)CC2)n1	25.6%
C[C@H](NCc1ccc(OCc2ccccc2F)cc1)C(N)=O	69.4%

SMILES	inhibition
CN([C@@H](Cc1ccc(OS(=O)(=O)c2cccc3cnccc23)cc1)C(=O)N1CCN(c2ccccc2)CC1)S(=O)(=O)c1cccc2cnccc12	-4.11%
O=C(Nc1ccc2[nH]ccc2c1)c1ccccc1	89.7%
N[C@H](CSC(c1ccccc1)(c1ccccc1)c1ccccc1)C(=O)O	-3.09%
Cc1ncc(C[n+]2csc(CCO)c2C)c(N)n1	53%
Cc1c(Nc2ncccc2C(=O)O)cccc1C(F)(F)F	89.7%
NCCC(Oc1ccc(C(F)(F)F)cc1)c1ccccc1 (centres undefined)	1.38%
Cc1cc([C@@H](C)Nc2ccccc2C(=O)O)c2nc(N3CCOCC3)cc(=O)n2c1	92.5%
OC[C@H]1OC(O)[C@H](F)[C@@H](O)[C@H]1O (some centres undefined)	-0.45%
Cc1ccc(C(=O)Nc2cccc(C(F)(F)F)c2)cc1Nc1nc(-c2cccnc2)nc2c1cnn2C	17.5%
O=C(NCCS(=O)(=O)c1ccc(C(F)(F)F)cn1)c1ccc(Cl)cc1	-5.62%
O=C1Nc2cc(Br)ccc2/C1=C1/Nc2ccccc2/C1=N\O	93.4%
Cc1c(-c2ccc(-c3ccccc3F)cc2)nc2ccc(F)cc2c1C(=O)O	-9.14%
O=C(CCNNC(=O)c1ccncc1)NCc1ccccc1	-0.28%
O=c1[nH]cnc2c1cnn2[C@@H]1O[C@H](CO)[C@@H](O)[C@H]1O	20.8%
O=C(Oc1ccccc1C(=O)O)c1ccccc1O	43.2%
CCc1cnc(N2CCC(c3nc(COc4ccc(-n5cnnn5)cc4)cs3)CC2)nc1	14.7%
CC(C)=CCC/C(C)=C/CC/C(C)=C/CSc1ccccc1C(N)=O	-0.26%
Cc1noc(NS(=O)(=O)c2cccc3c(N(C)C)cccc23)c1C	29.9%
O=C(/C=C/c1c(C(=O)O)[nH]c2cc(Cl)cc(Cl)c12)Nc1ccccc1	27.4%
COc1cc(CCc2cc(NC(=O)c3ccc(N4C[C@@H](C)N[C@@H](C)C4)cc3)n[nH]2)cc(OC)c1	2.96%
c1ccc2c(c1)CCC[C@H]2Nc1nc2ccccc2[nH]1	96.9%
Cc1ccc(S(=O)(=O)NC2c3ccccc3Oc3ccccc32)cc1	0.27%

SMILES	inhibition
COc1ccccc1N1CCN(CCCCN2C(=O)c3ccccc3C2=O)CC1	0.28%
N#CC(c1ccnc(OCc2ccc(CN3CCOCC3)cc2)n1)c1nc2ccccc2s1 (centres undefined)	73.7%
CN1CCCN=C1COC(=O)C(O)(c1ccccc1)C1CCCCC1 (centres undefined)	-6.61%
O=C(O)/C=C/c1ccc(O)c(O)c1	-8.03%
Cn1cc(C2=C(c3ccc(Cl)cc3Cl)C(=O)NC2=O)c2ccccc21	-5.95%
COc1cc(N2CCC(N3CCN(C)CC3)CC2)ccc1Nc1ncc(Cl)c(Nc2ccccc2S(=O)(=O)C(C)C)n1	17.9%
CCCCNNC(=O)c1ccc(Br)cc1	35.4%
O=c1c(O[C@@H]2O[C@H](CO)[C@H](O)[C@H](O)[C@H]2O)c(-c2ccc(O)c(O)c2)oc2cc(O)cc(O)c12	28.9%
O=S(=O)(N[C@H]1CC[C@@](c2cc(F)ccc2F)(S(=O)(=O)c2ccc(Cl)cc2)CC1)C(F)(F)F	19.5%
CCCN(C/C=C/I)C1CCc2cccc(O)c2C1 (centres undefined)	14.4%
CCCCNc1nc(N)c2[nH]c(=O)n(Cc3ccc(OCCN(C)C)nc3)c2n1	-9.47%
C[C@@H](CN1CCC(n2c(=O)[nH]c3cc(Cl)ccc32)CC1)NC(=O)c1ccc2ccccc2c1	8.37%
C[C@H](NC(=O)/C(C#N)=C/c1ccc(O)c(O)c1)c1ccccc1	30.1%
COc1cccc(-c2ccc(NC(=O)C3=C(C(=O)O)CCC3)c(F)c2)c1	43.2%
COc1ccc(C(=O)N2CCCc3cc(C4=NNC(=O)SC4C)ccc32)cc1OC (centres undefined)	7.12%
CC(=O)Nc1cccc(O)c1	34.1%
Nc1cc(C(F)(F)F)c(-c2nc(N3CCOCC3)nc(N3CCOCC3)n2)cn1	-6.25%
CC(C)=CCOc1ccc(/C=C/C(=O)c2ccc(OCC=C(C)C)cc2OCC(=O)O)cc1	-0.94%
Cc1ccc(Oc2ccccc2-c2csc(N=C3NCCCN3)n2)c(C)c1	38.2%
COC(=O)/C=C/c1cccc(N(Cc2ccc(-c3ccc(N(C)C)cc3)cc2)C(=O)C2CCCCC2)c1	-3.18%
